Measurements from PubChem BioAssay AID1159580 (chemical genetic matrix, 2015).
Values joined by “and” are separate entries in the source; they are usually repeats but may differ in a detail not shown here. Equal values may be shown once. Out of some 5,500 compounds screened, about 2,000 (36%) were called active. Inconclusive results (about 18%) are left out. No stated cut-off is given here; in the data, active means normalized growth mostly below about 0.91 (no sharp cut-off); inconclusive means no clear call, values can overlap the other calls; inactive means mostly above about 0.92. Some of the results follow. The source holds several records for some structures; these can differ, active in one and inactive in another.

Test: chemical genetic growth profiling, strain panel (AID 1159580);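 further: tested at 20 µM; growth read once vehicle control cultures reached saturation at 30 °C; 1 = growth at the plate median or of vehicle wells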
Settings: S. cerevisiae deletion strains, growth OD

CN1CCN(CCCN2c3ccccc3Sc3ccc(Cl)cc32)CC1
normalized growth (locus YAL013W, strain DEP1, stronger effect = lower value): 0.216 (active) and 1.03 (inactive)
normalized growth (locus YAL021C, strain ccr4, stronger effect = lower value): 0.706 (active)
normalized growth (locus YAL026C, strain drs2, stronger effect = lower value): 0.0669 (active)
normalized growth (locus YAL030W, strain snc1, stronger effect = lower value): 0.922 (active)
normalized growth (locus YAL040C, strain CLN3, stronger effect = lower value): 0.97 (inactive)
normalized growth (locus YBL061C, strain skt5, stronger effect = lower value): 0.888 (active)
normalized growth (locus YBR009C, strain hhf1, stronger effect = lower value): 0.8 (active)
normalized growth (locus YBR021W, strain FUR4, stronger effect = lower value): 0.413 (active)
normalized growth (locus YBR023C, strain chs3, stronger effect = lower value): 0.868 (active)
normalized growth (locus YBR171W, strain sec66, stronger effect = lower value): 0.987 (inactive)
normalized growth (locus YBR229C, strain ROT2, stronger effect = lower value): 1 (inactive)
normalized growth (locus YBR231C, strain swc5, stronger effect = lower value): 0.663 (active)
normalized growth (locus YCL011C, strain gbp2, stronger effect = lower value): 0.772 (active)
normalized growth (locus YCL016C, strain dcc1, stronger effect = lower value): 0.938 (inactive)
normalized growth (locus YCL029C, strain bik1, stronger effect = lower value): 1.03 (inactive)
normalized growth (locus YCL061C, strain MRC1 (second series), stronger effect = lower value): 0.997 (inactive)
normalized growth (locus YCL069W, strain vba3, stronger effect = lower value): 0.966 (inactive)
normalized growth (locus YCR088W, strain abp1, stronger effect = lower value): 0.831 (active)
normalized growth (locus YDL005C, strain med2, stronger effect = lower value): 1 (inactive)
normalized growth (locus YDL035C, strain GPR1, stronger effect = lower value): 0.214 (active)
normalized growth (locus YDL040C, strain nat1, stronger effect = lower value): 0.964 (inactive)
normalized growth (locus YDL074C, strain BRE1, stronger effect = lower value): 0.296 (active)
normalized growth (locus YDL101C, strain DUN1, stronger effect = lower value): 0.965 (inactive)
normalized growth (locus YDL134C, strain PPH21, stronger effect = lower value): 0.982 (inactive)
normalized growth (locus YDL185W, strain tfp1, stronger effect = lower value): 0.964 (inactive)
normalized growth (locus YDL192W, strain arf1, stronger effect = lower value): 0.0937 (active)
normalized growth (locus YDR001C, strain nth1, stronger effect = lower value): 0.993 (inactive)
normalized growth (locus YDR069C, strain doa4, stronger effect = lower value): 0.804 (active)
normalized growth (locus YDR101C, strain arx1, stronger effect = lower value): 0.929 (inactive)
normalized growth (locus YDR137W, strain rgp1, stronger effect = lower value): 1.26 [resistant] (active)
normalized growth (locus YDR150W, strain NUM1, stronger effect = lower value): 0.563 (active)
normalized growth (locus YDR159W, strain sac3, stronger effect = lower value): 0.974 (inactive)
normalized growth (locus YDR162C, strain NBP2, stronger effect = lower value): 0.0524 (active)
normalized growth (locus YDR195W, strain ref2): 1.15 [resistant] (active)
normalized growth (locus YDR297W, strain sur2, stronger effect = lower value): 0.968 (inactive)
normalized growth (locus YDR318W, strain mcm21, stronger effect = lower value): 0.91 (active)
normalized growth (locus YDR334W, strain swr1, stronger effect = lower value): 0.94 (inactive)
normalized growth (locus YDR335W, strain msn5, stronger effect = lower value): 0.96 (inactive)
normalized growth (locus YDR363W, strain ESC2, stronger effect = lower value): 0.891 (inactive)
normalized growth (locus YDR388W, stronger effect = lower value): 0.805 (active)
normalized growth (locus YDR392W, strain spt3, stronger effect = lower value): 0.954 (inactive)
normalized growth (locus YDR502C, strain sam2, stronger effect = lower value): 0.39 (active)
normalized growth (locus YEL003W, strain gim4, stronger effect = lower value): 0.832 (active)
normalized growth (locus YEL037C, strain rad23, stronger effect = lower value): 0.963 (inactive)
normalized growth (locus YEL061C, strain CIN8 (second series), stronger effect = lower value): 0.986 (inactive)
normalized growth (locus YEL061C, strain CIN8, stronger effect = lower value): 0.664 (active)
normalized growth (locus YER002W, strain NOP16, stronger effect = lower value): 1 (inactive)
normalized growth (locus YER015W, strain faa2, stronger effect = lower value): 0.556 (active)
normalized growth (locus YER016W, strain bim1, stronger effect = lower value): 0.972 (inactive)
normalized growth (locus YER110C, stronger effect = lower value): 1.02 (inactive)
normalized growth (locus YER111C, strain swi4, stronger effect = lower value): 0.993 (inactive)
normalized growth (locus YER155C, strain BEM2 (second series), stronger effect = lower value): 0.861 (active)
normalized growth (locus YER155C, strain BEM2, stronger effect = lower value): 1.04 (inactive)
normalized growth (locus YER167W, strain BCK2, stronger effect = lower value): 0.858 (active)
normalized growth (locus YFR010W, strain ubp6, stronger effect = lower value): 0.734 (active)
normalized growth (locus YGL078C, strain dbp3, stronger effect = lower value): 0.966 (inactive)
normalized growth (locus YGL086W, strain mad1, stronger effect = lower value): 0.61 (active)
normalized growth (locus YGL167C, strain pmr1, stronger effect = lower value): 0.947 (inactive)
normalized growth (locus YGL173C, strain kem1, stronger effect = lower value): 0.874 (active)
normalized growth (locus YGL227W, strain vid30, stronger effect = lower value): 0.997 (inactive)
normalized growth (locus YGL240W, strain doc1, stronger effect = lower value): 1.01 (inactive)
normalized growth (locus YGL248W, strain PDE1, stronger effect = lower value): 0.99 (inactive)
normalized growth (locus YGL253W, strain hxk2, stronger effect = lower value): 0.927 (inactive)
normalized growth (locus YGR078C, strain PAC10, stronger effect = lower value): 0.594 (active)
normalized growth (locus YGR135W, strain pre9, stronger effect = lower value): 0.544 (active)
normalized growth (locus YGR229C, strain SMI1, stronger effect = lower value): 0.065 (active) and 1.02 (inactive)
normalized growth (locus YGR252W, strain gcn5, stronger effect = lower value): 0.309 (active)
normalized growth (locus YHR013C, strain ard1, stronger effect = lower value): 0.872 (inactive)
normalized growth (locus YHR027C, strain rpn1, stronger effect = lower value): 0.594 (active)
normalized growth (locus YHR030C, strain SLT2, stronger effect = lower value): 0.465 (active) and 1.02 (inactive)
normalized growth (locus YHR079C, strain IRE1 (second series), stronger effect = lower value): 0.969 (inactive)
normalized growth (locus YHR079C, strain IRE1, stronger effect = lower value): 1 (inactive)
normalized growth (locus YHR094C, strain hxt1, stronger effect = lower value): 1 (inactive)
normalized growth (locus YHR129C, strain ARP1, stronger effect = lower value): 0.932 (inactive)
normalized growth (locus YHR142W, strain chs7, stronger effect = lower value): 0.854 (active)
normalized growth (locus YHR200W, strain rpn10, stronger effect = lower value): 0.869 (active)
normalized growth (locus YIL066C, strain RNR3, stronger effect = lower value): 0.793 (active)
normalized growth (locus YIL073C, strain SPO22, stronger effect = lower value): 0.854 (inactive)
normalized growth (locus YIL125W, strain kgd1, stronger effect = lower value): 0.958 (inactive)
normalized growth (locus YIR030C, strain dcg1, stronger effect = lower value): 1 (inactive)
normalized growth (locus YJL092W, strain hpr5, stronger effect = lower value): 0.942 (inactive)
normalized growth (locus YJL095W, strain BCK1 (second series), stronger effect = lower value): 0.919 (active)
normalized growth (locus YJL095W, strain BCK1, stronger effect = lower value): 0.494 (active) and 1.04 (inactive)
normalized growth (locus YJL115W, strain asf1, stronger effect = lower value): 0.99 (inactive)
normalized growth (locus YJL129C, strain trk1, stronger effect = lower value): 0.83 (active)
normalized growth (locus YJL134W, strain LCB3, stronger effect = lower value): 0.991 (inactive)
normalized growth (locus YJL154C, strain vps35, stronger effect = lower value): 0.982 (inactive)
normalized growth (locus YJL164C, strain tpk1, stronger effect = lower value): 0.878 (active)
normalized growth (locus YJL166W, strain qcr8, stronger effect = lower value): 0.809 (active)
normalized growth (locus YJL168C, strain set2, stronger effect = lower value): 1.01 (inactive)
normalized growth (locus YJL187C, strain SWE1 (second series), stronger effect = lower value): 0.85 (active)
normalized growth (locus YJR043C, strain POL32, stronger effect = lower value): 0.247 (active)
normalized growth (locus YJR066W, strain TOR1, stronger effect = lower value): 0.968 (inactive)
normalized growth (locus YJR075W, strain HOC1, stronger effect = lower value): 0.131 (active)
